# Test results: PubChem BioAssay (NCATS)
# Records with an inconclusive call do not appear. A call without a number means that no potency is given here. Values without a mark were called inactive. The source made the active and inactive calls. The call rests on the fitted dose curve; in most records, active means well fitted curve in the direction sought with a large enough effect; inconclusive means small, poorly fitted or top-dose-only effect, or another doubt; inactive means no such curve, though single readings can be large; an effect the other way counts as inactive or inconclusive.
# Experiments:
# MCC-13 = test: qHTS assay to identify novel small-molecules to repurpose for Merkel cell carcinoma treatment (AID 1296009); details: MCC and control cell lines, CellTiter-Glo viability, 72 h; series mostly up to 46 µM; further: nearly all actives have a fitted effect of over 60% in size; further: potency means the concentration at half of the fitted maximal effect
# Method in brief: (§1)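 Luminescence from CellTiter-Glo, read 10 min after addition at room temperature, reported viability following a 72 hr, 37 degree celsius treatment with NPC or MIPE compounds in titration; values normalized to plate controls.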
# MCC-26 = test: as above; details: MCC and control cell lines, CellTiter-Glo viability, 72 h; series mostly up to 46 µM
# Method in brief: as §1
# MKL-1 = test: as above; details: MCC and control cell lines, CellTiter-Glo viability, 72 h; series mostly up to 46 µM
# Method in brief: as §1
# MKL-2 = test: as above; details: MCC and control cell lines, CellTiter-Glo viability, 72 h; series mostly up to 46 µM
# Method in brief: as §1
# UISO = test: as above; details: MCC and control cell lines, CellTiter-Glo viability, 72 h; series mostly up to 46 µM
# Method in brief: as §1
# WaGa = test: as above; details: MCC and control cell lines, CellTiter-Glo viability, 72 h; series mostly up to 46 µM
# Method in brief: as §1
# C33A = test: Primary qHTS to identify gynecologic anti-cancer compounds using libraries of approved drugs and bioactive compounds (AID 1345084); details: Gynecologic cancer cell panel viability, ATPlite luminescence, 48 h; series mostly up to 57.5 µM; further: nearly all actives have a fitted effect of over 55% in size
# Method in brief: (§2)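 48 h compound exposure at 37 C, 5% CO2; five-point qHTS. ATPlite luminescence readout of cell ATP.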
# CAOV3 = test: as above; details: Gynecologic cancer cell panel viability, ATPlite luminescence, 48 h; series mostly up to 57.5 µM
# Method in brief: as §2
# CASKI = test: as above; details: Gynecologic cancer cell panel viability, ATPlite luminescence, 48 h; series mostly up to 57.5 µM
# Method in brief: as §2
SMILES,Potency (MCC-13),Potency (MCC-26),Potency (MKL-1),Potency (MKL-2),Potency (UISO),Potency (WaGa),Potency (C33A),Potency (CAOV3),Potency (CASKI)
Cc1scc2c1N(C(=O)CN1CCN(C)CC1)c1ccccc1NC2=O,inactive,inactive,inactive,inactive,inactive,inactive,inactive,inactive,inactive
Cc1ccc(S(=O)(=O)NC(=O)NN2CCCCCC2)cc1,inactive,inactive,inactive,inactive,inactive,inactive,inactive,inactive,inactive
Cc1nc2ccccn2c(=O)c1CCN1CCC(C(=O)c2ccc(F)cc2)CC1,inactive,inactive,inactive,inactive,inactive,–,inactive,inactive,inactive
NC(N)=N/N=C/c1c(Cl)cccc1Cl,inactive,inactive,inactive,inactive,inactive,–,inactive,inactive,inactive
CN(C)CC[C@@H](c1ccc(Br)cc1)c1ccccn1,inactive,inactive,inactive,inactive,inactive,inactive,inactive,inactive,inactive
O=C(CCCN1CCC(O)(c2cccc(C(F)(F)F)c2)CC1)c1ccc(F)cc1,inactive,inactive,inactive,–,inactive,inactive,inactive,inactive,inactive
CCN(CC)CCNC(=O)c1ccc(NC(C)=O)cc1,inactive,inactive,inactive,inactive,inactive,–,inactive,inactive,inactive
Fc1ccc(C(c2ccc(F)cc2)N2CCN(C/C=C/c3ccccc3)CC2)cc1,inactive,inactive,inactive,–,inactive,–,–,–,–
CCCCNc1c(C(=O)OCC)c(C)nc2c1cnn2CC,inactive,inactive,inactive,inactive,–,inactive,inactive,inactive,inactive
CC(=O)OC(C)C[N+](C)(C)C (stereo not given),inactive,inactive,inactive,–,inactive,inactive,inactive,inactive,inactive
CN(C)CC/C=C1\c2ccccc2COc2ccccc21,inactive,inactive,inactive,–,inactive,inactive,inactive,inactive,–
CCOC(=O)C1=C(C)NC(C)=C(C(=O)OC)C1c1cccc([N+](=O)[O-])c1 (stereo not given),inactive,inactive,inactive,inactive,inactive,inactive,inactive,–,inactive
CCN(CC)CCOCCOC(=O)C1(c2ccccc2)CCCC1,inactive,inactive,inactive,inactive,inactive,–,inactive,inactive,inactive
O=c1[nH]c(=O)n([C@H]2C[C@H](O)[C@@H](CO)O2)cc1Br,inactive,inactive,inactive,inactive,–,–,inactive,–,inactive
FC(F)(F)c1ccccc1-n1ccnc1,inactive,inactive,inactive,inactive,inactive,inactive,inactive,inactive,inactive
COc1cc(Cc2cnc(N)nc2N)cc(OC)c1OC,inactive,inactive,inactive,inactive,inactive,inactive,inactive,inactive,inactive
O=C1CC2(CCCC2)CC(=O)N1CCCCN1CCN(c2ncccn2)CC1,inactive,inactive,inactive,inactive,inactive,inactive,inactive,–,inactive
O=C(CCNNC(=O)c1ccncc1)NCc1ccccc1,inactive,inactive,inactive,inactive,inactive,–,inactive,inactive,inactive
CCn1cc(C(=O)O)c(=O)c2cc3c(cc21)OCO3,inactive,inactive,inactive,inactive,inactive,inactive,inactive,inactive,inactive
COc1ccc2c(c1OC)C(=O)O[C@@H]2[C@H]1c2c(cc3c(c2OC)OCO3)CCN1C,inactive,inactive,inactive,inactive,–,–,inactive,–,–
Brc1c(NC2=NCCN2)ccc2nccnc12,inactive,inactive,inactive,inactive,inactive,inactive,inactive,inactive,inactive
C[C@]12CCC(=O)C=C1CC[C@@H]1[C@@H]2CC[C@@]2(C)[C@H]1CC[C@]2(O)C(=O)CO,inactive,inactive,inactive,inactive,inactive,inactive,inactive,inactive,inactive
CCOC(=O)C1=C(C)NC(C)=C(C(=O)OC)C1c1cccc(Cl)c1Cl (stereo not given),inactive,inactive,inactive,inactive,inactive,–,inactive,inactive,inactive
CNCCC(Oc1ccccc1OC)c1ccccc1 (stereo not given),inactive,inactive,inactive,inactive,inactive,inactive,inactive,–,inactive
Cc1nnc(SCC2=C(C(=O)O)N3C(=O)[C@@H](NC(=O)Cn4cnnn4)[C@H]3SC2)s1,inactive,inactive,inactive,13.3 µM (active),inactive,–,inactive,inactive,inactive
Nc1c2c(nc3ccccc13)CCCC2O (stereo not given),inactive,inactive,inactive,inactive,–,inactive,inactive,inactive,inactive
CCCCCN(CCCCC)C(=O)C(CCC(=O)O)NC(=O)c1ccc(Cl)c(Cl)c1 (stereo not given),inactive,inactive,inactive,inactive,inactive,inactive,inactive,inactive,inactive
